The campaign covered roughly 360,000 compounds. About 1,100 (0.31%) were called active. This is one part of a sample in which actives are shown more often than they occur. No stated cut-off is given here; in the data, active means activity change above about 30% (passing the limit was not always enough); inactive means the rest.
biological target: Hepatocyte nuclear factor 4-alpha (Homo sapiens) (UniProt P41235); experiment: HNF4-alpha DNA association modulation – biochemical, fluorescence polarization, FITC-DNA, primary screen (AID 1224865); conditions: HNF4a-FITC DNA binding, 1 h, at 10 µM, hits give high values
Sequence (P41235 whole entry, looked up): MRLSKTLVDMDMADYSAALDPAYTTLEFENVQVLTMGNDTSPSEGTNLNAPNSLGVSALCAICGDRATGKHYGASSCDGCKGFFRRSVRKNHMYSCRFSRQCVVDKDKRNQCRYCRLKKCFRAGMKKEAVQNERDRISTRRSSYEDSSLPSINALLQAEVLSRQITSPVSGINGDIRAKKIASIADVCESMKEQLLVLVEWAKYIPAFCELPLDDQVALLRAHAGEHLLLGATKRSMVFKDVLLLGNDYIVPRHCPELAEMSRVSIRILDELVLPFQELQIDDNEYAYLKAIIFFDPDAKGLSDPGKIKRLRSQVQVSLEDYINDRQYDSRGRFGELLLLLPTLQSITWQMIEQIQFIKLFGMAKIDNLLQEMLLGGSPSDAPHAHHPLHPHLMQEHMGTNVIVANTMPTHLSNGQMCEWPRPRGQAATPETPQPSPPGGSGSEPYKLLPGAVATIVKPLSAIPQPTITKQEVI

| SMILES | activity change |
| --- | --- |
| CCOCCc1c(O)[nH]c(=S)[nH]c1=O | -0.41% (inactive) |
| C=Cn1ccnc1P(=S)(c1cc(N(CC)CC)ns1)c1nccn1C=C | -0.17% (inactive) |
| CC1CC=CCC12C(=O)NC(=S)NC2=O (stereo not given) | -0.2% (inactive) |
| CCN(CC)c1ccc([N+](=O)[O-])c2cccnc12 | 4.4% (inactive) |
| COc1ccc(-c2nn(CCC#N)cc2C(=O)Nc2ccc(C(C)=O)cc2)cc1 | 2.38% (inactive) |
| O=C(CCN1CCCCC1)NCC(=O)Nc1ccc(Br)cc1C(=O)c1ccccc1 | 53% (active) |
| O=C(CN1CCCCC1)Nc1ccc(Br)cc1C(=O)c1ccccc1Cl | -1.1% (inactive) |
| COc1ccccc1N=Nc1c(O)[nH]c(=S)[nH]c1=O | 68.8% (active) |
| CN1CCN(C(=S)SCC(=O)Nc2ccc(Cl)cc2C(=O)c2ccccc2)CC1 | -2.35% (inactive) |
| O=C1N=c2ccccc2=C/C1=C\c1c(O)[nH]c(=S)[nH]c1=O | 4.26% (inactive) |
